{"source": "ChEMBL document CHEMBL4513216", "about": "“Probing the Open Global Health Chemical Diversity Library for Multistage-Active Starting Points for Next-Generation Antimalarials” (ACS Infect Dis, 2020)", "note": "Hit rate of the full screen: of about 65,000 compounds, about 2,100 (3.2%) showed an effect of 50% or more. The median lay at about -52%. The list comes from a sample in which strong results are over-represented; it also holds similar structures and randomly drawn compounds."}
{"test_system": "Plasmodium falciparum", "assay": "Screen against P. falciparum Asexual Blood Stage (ABS), at 5uM", "type": "functional, Dd2", "conditions": "tested at 5 uM", "units": {"INHIBITION": "%"}}
{"compound": "O=C(NC1CC(F)(F)C1)[C@]12COC[C@H]1CN(Cc1cccnc1)C2", "INHIBITION": -63.2}
{"compound": "CC(O)c1cccc(Nc2nc(NCCO)c3ccccc3n2)c1", "note": "(stereo unspecified)", "INHIBITION": 89.4}
{"compound": "Cc1ccc(N2CCO[C@H]3CN(Cc4cccs4)C[C@H]32)nn1", "INHIBITION": -11.3}
{"compound": "COCC(=O)N1CC[C@H]2[C@H]1CCN2CC(C)C", "INHIBITION": -34.8}
{"compound": "CC(C)(C)n1cc(C2=CCN(CCc3ccccn3)CC2)cn1", "INHIBITION": 45.2}
{"compound": "Cc1nc(COC[C@H]2CC[C@H]3NCC[C@H]3O2)cs1", "INHIBITION": -29.9}
{"compound": "Cc1noc(C)c1CN1C[C@@H](OCC(=O)N(C)C)[C@H]2OCCC[C@H]21", "INHIBITION": -76.4}
{"compound": "CC(C)Nc1ccc2nc(C3CCNCC3)nn2c1", "INHIBITION": -54.1}
{"compound": "c1ccc(CN2CCN3C[C@H](Oc4cccnc4)C[C@H]3C2)nc1", "INHIBITION": -10.5}
{"compound": "Cc1nc(C2(NCC(=O)NCc3cccs3)CCCCC2)no1", "INHIBITION": -130}
{"compound": "N#CC1(c2ccccc2)CCN(C(=O)CN2C(=O)CCNC2=O)CC1", "INHIBITION": -90.6}
{"compound": "O=C1N(CCc2ccccc2)CCCC1(O)CNCc1ccc(F)cc1", "note": "(stereo unspecified)", "INHIBITION": 78.1}
{"compound": "CN1[C@@H]2CC[C@H]1CN(C(=O)c1ccc(-c3ccccc3)[nH]1)CC2", "INHIBITION": 79.7}
{"compound": "COc1ccc(CNC(C)Cn2cccn2)c(OC)c1OC", "note": "(stereo unspecified)", "INHIBITION": -37.6}
{"compound": "Cn1cc(CN2CC[C@]3(C[C@H](Oc4ccccn4)CO3)C2)cn1", "INHIBITION": -20.3}
{"compound": "C[C@@H]1CN2C[C@H](O)CC2CN1Cc1ccncc1", "note": "(stereo partly specified)", "INHIBITION": -64.4}
{"compound": "COc1ncccc1CN1CCC2(CC1)COCCN2C", "INHIBITION": -36}
{"compound": "Cc1cccc(CN2C[C@@H]3COC[C@H](NS(C)(=O)=O)[C@@H]3C2)n1", "INHIBITION": -96.6}
{"compound": "Cc1noc(C)c1CN1C[C@H](OCC2CC2)[C@H]2COC[C@H]21", "INHIBITION": -54.7}
{"compound": "COc1ccc(F)cc1C(=O)C1CCCN(Cc2ccc(C)s2)C1", "note": "(stereo unspecified)", "INHIBITION": 17}
{"compound": "NCC1(c2cccc(C(F)(F)F)c2)CCCC1", "INHIBITION": 32.6}
{"compound": "COCCN1CC[C@]2(CN(Cc3cccnc3)C[C@H]2C)C1=O", "INHIBITION": 25.1}
{"compound": "O=C(Cc1ccc(O)c(Cl)c1)N1CCN(CC2CC2)[C@@H]2CS(=O)(=O)C[C@@H]21", "INHIBITION": -53.2}
{"compound": "CC(Cn1ccnc1)NCc1ccc2nonc2c1", "note": "(stereo unspecified)", "INHIBITION": -108}
{"compound": "O=C(N1CCCC1)N1C[C@@H]2CCNC[C@@H]21", "INHIBITION": -67.9}
{"compound": "Cc1cc(C)n2nc(C(=O)N[C@H]3C[C@H]4CN(C)CCN4C3)cc2n1", "INHIBITION": -13.9}
{"compound": "Cc1c(Cl)c(C(=O)N2CC(c3cccnc3)C2)nn1C", "INHIBITION": -53.6}
{"compound": "O=C(CC1CCCC1)N1C[C@@H]2C[C@@H]1CN2", "INHIBITION": -57.9}
{"compound": "CCS(=O)(=O)N1CCN(C)c2ncccc2C1", "INHIBITION": -45.7}
{"compound": "CCCSCC(=O)N1C[C@@H]2CC[C@H]1CN(Cc1cccnc1)C2", "INHIBITION": -60}
{"compound": "NC1CCCCN(Cc2cc(-c3ccccc3OC(F)(F)F)no2)C1", "note": "(stereo unspecified)", "INHIBITION": 71.1}
{"compound": "Cc1nc(CN2CC[C@H]3[C@H]2CCN3c2ncccn2)cs1", "INHIBITION": -38}
{"compound": "Cc1n[nH]c2c1C(c1ccc(F)cc1)SCC(=O)N2", "note": "(stereo unspecified)", "INHIBITION": -4.37}
{"compound": "O=C1N(Cc2cccnc2)CCC12CCCNC2", "note": "(stereo unspecified)", "INHIBITION": -85.5}
{"compound": "O=C(Cc1ccc(F)cc1)N1CCN(CC(O)c2ccccc2)CC1", "note": "(stereo unspecified)", "INHIBITION": -18}
{"compound": "CC(=O)NC(C)C(=O)NCc1ccc(N2CCNC(=O)C2)cc1", "note": "(stereo unspecified)", "INHIBITION": -4.19}
{"compound": "CC(CNS(=O)(=O)c1cccc(Cl)c1)N1CCN(C)CC1", "note": "(stereo unspecified)", "INHIBITION": 78}
{"compound": "O=C([C@@H]1C[C@@H]2CCN(Cc3ccccn3)C[C@H]2O1)N1CCCO1", "INHIBITION": -36.6}
{"compound": "O=C1N(c2cccnc2)CCC12CCCN(Cc1ccco1)C2", "note": "(stereo unspecified)", "INHIBITION": -5.52}
{"compound": "Cc1ccc(CNC2CC3(CCN(CCO)CC3)c3ccccc32)s1", "note": "(stereo unspecified)", "INHIBITION": 85.4}
{"compound": "CCN(C)CC1CCN(S(=O)(=O)c2cc(C)c(F)cc2Cl)C1", "note": "(stereo unspecified)", "INHIBITION": 79.3}
{"compound": "Cc1cc(CNC(=O)CCc2ccc(S(N)(=O)=O)cc2)no1", "INHIBITION": -28.2}
{"compound": "CN1CC=C(c2noc(CCC(=O)N3CCc4ccccc43)n2)CC1", "INHIBITION": -88.8}
{"compound": "COC(=O)NCC1CCC2(CCNCC2)O1", "note": "(stereo unspecified)", "INHIBITION": -44.6}
{"compound": "Cn1cc(N2CCC3(CCN(Cc4cccnc4)C3)C2=O)cn1", "note": "(stereo unspecified)", "INHIBITION": -35.8}
{"compound": "COC[C@]12COC[C@H]1CN(Cc1cccnc1OC)C2", "INHIBITION": -130}
{"compound": "COc1cccc(S(=O)(=O)N2C[C@@H](N(C)C)[C@H](C(C)C)C2)c1", "INHIBITION": 72.2}
{"compound": "CC(C)N1CCCCC1c1cncc(Cl)n1", "note": "(stereo unspecified)", "INHIBITION": -50.5}
{"compound": "CCCN(Cc1cccnc1)C1CC(C)(C)NC(C)(C)C1", "INHIBITION": 77.6}
{"compound": "c1ccc(N2CCCC3(CCN(Cc4ccsc4)C3)C2)nc1", "note": "(stereo unspecified)", "INHIBITION": 82.6}
{"compound": "O=C1Nc2ccccc2C12CCCN(Cc1ccncc1)C2", "note": "(stereo unspecified)", "INHIBITION": -78.5}
{"compound": "CC(C)CNC(=O)N1C[C@@H]2CCCN[C@@H]2C1", "INHIBITION": -5.1}
{"compound": "O=C1[C@H]2CN(Cc3ccoc3)C[C@@H]2CCN1Cc1cccnc1", "INHIBITION": -121}
{"compound": "O=C(C1CCOCC1)N1C[C@@H]2CC[C@H]1CN(Cc1ccncc1)C2", "INHIBITION": -111}
{"compound": "CC(C)N1[C@H](CN2CCCC2)C[C@@H]2CN(Cc3ccoc3)CC[C@@H]21", "INHIBITION": 76.2}
{"compound": "CC1CN(C)CCN1C(=O)COc1cccc(Oc2ccccn2)c1", "note": "(stereo unspecified)", "INHIBITION": -65.8}
{"compound": "CN(C)[C@@H]1CCN(C(=O)Cc2ccc(F)cc2)[C@H]1Cc1cnn(C)c1", "INHIBITION": -2.98}
{"compound": "Cc1nc(NCC2CC2)nc2c1COCC21CCN(C)C1", "note": "(stereo unspecified)", "INHIBITION": -73.6}
{"compound": "CC(C)CN1C(=O)CO[C@@H]2CNC[C@H]21", "INHIBITION": -4.26}
{"compound": "Cc1cnn(CCCNCc2csc(COc3ccccc3)n2)c1", "INHIBITION": 70.9}
{"compound": "COc1cccc([C@H]2CN(C(C)=O)[C@@H]3CCN(Cc4ccsc4)C[C@H]23)c1", "INHIBITION": 73.9}
{"compound": "CCc1[nH]c2c(CNc3nccc(N)n3)cc(F)cc2c1C", "INHIBITION": 85.6}
{"compound": "O=C(Nc1cccnc1)[C@H]1CN(Cc2ccco2)C[C@H]2OCC[C@@H]12", "INHIBITION": -115}
{"compound": "Cc1nc(CN2CCO[C@@H]3CNCC[C@@H]3C2)cs1", "INHIBITION": -15.7}
{"compound": "O=C(Nc1cccnc1)[C@H]1C[C@H]2OCC[C@H]2N(CC2CC2)C1", "INHIBITION": -67.1}
{"compound": "COc1ccc(-c2ccccc2CCN)c(OC)c1OC", "INHIBITION": 81.8}
